The campaign covered roughly 47,000 compounds. About 3,100 (6.6%) were called active. No stated cut-off is given here; in the data, active means inhibition above about 30%; inactive means the rest. This excerpt belongs to a sample that is enriched for actives.
Each compound was assayed against Ubiquitin carboxyl-terminal hydrolase 17-like protein 5 (Homo sapiens) (UniProt A8MUK1) (assay: blocks human USP17 ubiquitin-rhodamine cleavage (AID 1645855)). Conditions: purified USP17, Ub-rhodamine cleavage fluorescence, 3 h; at 50 µM; active compounds read high.
Chain of Ubiquitin carboxyl-terminal hydrolase 17-like protein 5 (Homo sapiens) (A8MUK1 whole entry, looked up): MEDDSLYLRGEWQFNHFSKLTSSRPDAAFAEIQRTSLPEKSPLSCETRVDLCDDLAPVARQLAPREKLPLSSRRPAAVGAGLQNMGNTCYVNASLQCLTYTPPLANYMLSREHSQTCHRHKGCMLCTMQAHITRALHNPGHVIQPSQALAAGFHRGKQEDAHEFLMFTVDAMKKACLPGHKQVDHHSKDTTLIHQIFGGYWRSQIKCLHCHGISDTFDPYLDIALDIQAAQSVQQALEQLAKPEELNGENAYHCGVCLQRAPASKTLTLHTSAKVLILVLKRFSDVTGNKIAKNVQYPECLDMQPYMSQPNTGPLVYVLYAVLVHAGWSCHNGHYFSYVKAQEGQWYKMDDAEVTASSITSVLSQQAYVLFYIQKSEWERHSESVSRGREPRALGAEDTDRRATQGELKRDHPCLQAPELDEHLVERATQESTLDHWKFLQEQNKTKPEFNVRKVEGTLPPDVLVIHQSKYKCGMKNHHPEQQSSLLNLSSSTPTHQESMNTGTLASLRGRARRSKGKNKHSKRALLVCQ
With `COc1cc([C@@H]2c3cc4c(cc3C[C@@H]3COC(=O)[C@H]32)OCO4)cc(OC)c1OC` the inhibition was 68.6% (active).
`c1ccc(C2NCc3ccccc3-n3cccc32)cc1` (stereo not given) was tested, and the inhibition was 1.12% (inactive).
With `O=C1CSC(c2ccc(F)cc2)c2c(-c3ccccc3)nn(-c3ccccc3)c2N1` (stereo not given) the inhibition was 6.01% (inactive).
With `CN1C[C@H]2N(c3ncccn3)CCC[C@@]2(C(=O)NCC2CC2)C1` the inhibition was 8.79% (inactive).
For `O=c1c2ccccc2nc(-c2ccccc2)n1-c1ccccn1`, the inhibition was -2.09% (inactive).

— PubChem BioAssay AID1645855 (Buhrlage Lab, Dana-Farber Cancer Institute and Novartis …, 2021)
